According to the supplement of paper PMC11732987, “Enantioselective OTUD7B fragment discovery through chemoproteomics screening and high-throughput optimisation” (Communications Chemistry, 2025):

How the values were obtained:
Test in all cases: log2 ratio of Biotin-Ahx-Ub-VS probe labelling (fragment/DMSO); higher = less target engagement (more negative = stronger competition), active = hit call of the paper (q ≤ 0.05, log2 ratio ≤ -1)
Conditions in all cases: compound concentration: 200 uM; treatment time: 3 h
[1] = molecular target: T1, USP19 (UniProt O94966)
T1 sequence (whole entry): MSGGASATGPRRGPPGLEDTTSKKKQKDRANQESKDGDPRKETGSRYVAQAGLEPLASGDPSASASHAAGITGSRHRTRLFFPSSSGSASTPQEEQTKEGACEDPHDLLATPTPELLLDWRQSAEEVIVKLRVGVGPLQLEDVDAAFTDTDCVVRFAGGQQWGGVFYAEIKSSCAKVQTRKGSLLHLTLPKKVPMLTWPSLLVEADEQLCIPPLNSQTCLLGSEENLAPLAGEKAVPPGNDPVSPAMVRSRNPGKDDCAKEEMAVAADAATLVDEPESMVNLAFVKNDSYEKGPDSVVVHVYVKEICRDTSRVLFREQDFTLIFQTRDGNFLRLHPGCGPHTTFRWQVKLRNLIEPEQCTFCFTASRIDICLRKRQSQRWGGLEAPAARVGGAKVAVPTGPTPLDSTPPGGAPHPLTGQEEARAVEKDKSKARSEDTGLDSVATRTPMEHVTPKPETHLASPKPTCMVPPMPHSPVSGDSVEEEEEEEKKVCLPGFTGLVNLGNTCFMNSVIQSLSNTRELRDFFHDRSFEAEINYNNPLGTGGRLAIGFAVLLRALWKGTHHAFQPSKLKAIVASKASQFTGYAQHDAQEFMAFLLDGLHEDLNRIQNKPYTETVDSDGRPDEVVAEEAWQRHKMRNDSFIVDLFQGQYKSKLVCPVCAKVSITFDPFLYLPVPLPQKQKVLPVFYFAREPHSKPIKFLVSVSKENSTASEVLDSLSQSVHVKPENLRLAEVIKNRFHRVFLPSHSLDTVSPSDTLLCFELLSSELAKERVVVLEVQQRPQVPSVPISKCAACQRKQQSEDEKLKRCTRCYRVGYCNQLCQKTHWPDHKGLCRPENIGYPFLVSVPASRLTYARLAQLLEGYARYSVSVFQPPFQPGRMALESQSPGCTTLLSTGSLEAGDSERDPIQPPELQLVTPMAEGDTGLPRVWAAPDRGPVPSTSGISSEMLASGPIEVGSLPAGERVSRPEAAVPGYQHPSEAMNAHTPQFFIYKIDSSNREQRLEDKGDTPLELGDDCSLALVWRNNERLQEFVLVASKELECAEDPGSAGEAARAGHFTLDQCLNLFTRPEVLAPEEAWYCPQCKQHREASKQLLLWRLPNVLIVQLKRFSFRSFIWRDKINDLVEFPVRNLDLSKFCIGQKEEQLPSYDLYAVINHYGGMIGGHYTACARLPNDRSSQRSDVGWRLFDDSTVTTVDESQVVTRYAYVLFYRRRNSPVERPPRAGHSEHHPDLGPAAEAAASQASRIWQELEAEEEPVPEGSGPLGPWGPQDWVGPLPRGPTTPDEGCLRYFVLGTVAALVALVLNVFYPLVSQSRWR
In short: (§1)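 HEK293T lysate (495 µg per sample, in Tris/CHAPS/IGEPAL buffer with protease inhibitors) was treated in triplicate with fragment at 200 µM or with DMSO for 3 h. It was then treated with Biotin-Ahx-Ub-VS (0.5 µM final) for 1 h. Labelled DUBs were NeutrAvidin-enriched, digested with LysC and trypsin, and run by diaPASEF LC-MS/MS. Spectronaut label-free quantities were global-median-normalised. Values are average log2 ratios fragment/DMSO by unpaired t-test, using proteins with ≥2 unique peptides.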

[2] = molecular target: USP24 (UniProt Q9UPU5)
In short: as §1

[3] = molecular target: T2, USP25 (UniProt Q9UHP3)
T2 sequence (whole entry): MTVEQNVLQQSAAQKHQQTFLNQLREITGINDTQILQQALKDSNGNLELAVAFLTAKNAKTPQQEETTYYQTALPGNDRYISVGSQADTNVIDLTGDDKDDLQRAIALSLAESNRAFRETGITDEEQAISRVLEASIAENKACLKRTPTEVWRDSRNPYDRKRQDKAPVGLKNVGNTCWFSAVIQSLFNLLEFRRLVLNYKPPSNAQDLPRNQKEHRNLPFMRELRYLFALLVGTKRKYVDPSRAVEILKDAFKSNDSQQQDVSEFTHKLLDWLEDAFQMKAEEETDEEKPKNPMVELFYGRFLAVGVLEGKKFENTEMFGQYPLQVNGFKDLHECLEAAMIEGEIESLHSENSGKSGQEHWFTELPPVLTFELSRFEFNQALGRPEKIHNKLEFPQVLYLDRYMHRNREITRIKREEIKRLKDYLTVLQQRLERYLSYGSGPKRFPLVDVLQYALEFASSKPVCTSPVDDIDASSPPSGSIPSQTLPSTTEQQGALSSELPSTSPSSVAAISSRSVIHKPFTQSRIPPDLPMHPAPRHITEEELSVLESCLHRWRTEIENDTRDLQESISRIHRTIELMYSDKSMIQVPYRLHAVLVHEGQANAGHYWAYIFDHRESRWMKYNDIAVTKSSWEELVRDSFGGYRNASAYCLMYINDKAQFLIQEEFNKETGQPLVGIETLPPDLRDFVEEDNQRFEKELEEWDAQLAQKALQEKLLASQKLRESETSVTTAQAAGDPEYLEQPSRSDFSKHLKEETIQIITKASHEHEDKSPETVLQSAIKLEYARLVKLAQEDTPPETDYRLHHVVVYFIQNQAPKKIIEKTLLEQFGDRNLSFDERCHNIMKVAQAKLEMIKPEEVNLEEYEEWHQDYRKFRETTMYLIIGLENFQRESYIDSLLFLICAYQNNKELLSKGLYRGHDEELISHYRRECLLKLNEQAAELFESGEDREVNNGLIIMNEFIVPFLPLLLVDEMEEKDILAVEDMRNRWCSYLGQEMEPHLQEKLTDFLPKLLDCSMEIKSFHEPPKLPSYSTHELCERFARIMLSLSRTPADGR
In short: as §1

[4] = molecular target: T3, USP28 (UniProt Q96RU2)
T3 sequence (whole entry): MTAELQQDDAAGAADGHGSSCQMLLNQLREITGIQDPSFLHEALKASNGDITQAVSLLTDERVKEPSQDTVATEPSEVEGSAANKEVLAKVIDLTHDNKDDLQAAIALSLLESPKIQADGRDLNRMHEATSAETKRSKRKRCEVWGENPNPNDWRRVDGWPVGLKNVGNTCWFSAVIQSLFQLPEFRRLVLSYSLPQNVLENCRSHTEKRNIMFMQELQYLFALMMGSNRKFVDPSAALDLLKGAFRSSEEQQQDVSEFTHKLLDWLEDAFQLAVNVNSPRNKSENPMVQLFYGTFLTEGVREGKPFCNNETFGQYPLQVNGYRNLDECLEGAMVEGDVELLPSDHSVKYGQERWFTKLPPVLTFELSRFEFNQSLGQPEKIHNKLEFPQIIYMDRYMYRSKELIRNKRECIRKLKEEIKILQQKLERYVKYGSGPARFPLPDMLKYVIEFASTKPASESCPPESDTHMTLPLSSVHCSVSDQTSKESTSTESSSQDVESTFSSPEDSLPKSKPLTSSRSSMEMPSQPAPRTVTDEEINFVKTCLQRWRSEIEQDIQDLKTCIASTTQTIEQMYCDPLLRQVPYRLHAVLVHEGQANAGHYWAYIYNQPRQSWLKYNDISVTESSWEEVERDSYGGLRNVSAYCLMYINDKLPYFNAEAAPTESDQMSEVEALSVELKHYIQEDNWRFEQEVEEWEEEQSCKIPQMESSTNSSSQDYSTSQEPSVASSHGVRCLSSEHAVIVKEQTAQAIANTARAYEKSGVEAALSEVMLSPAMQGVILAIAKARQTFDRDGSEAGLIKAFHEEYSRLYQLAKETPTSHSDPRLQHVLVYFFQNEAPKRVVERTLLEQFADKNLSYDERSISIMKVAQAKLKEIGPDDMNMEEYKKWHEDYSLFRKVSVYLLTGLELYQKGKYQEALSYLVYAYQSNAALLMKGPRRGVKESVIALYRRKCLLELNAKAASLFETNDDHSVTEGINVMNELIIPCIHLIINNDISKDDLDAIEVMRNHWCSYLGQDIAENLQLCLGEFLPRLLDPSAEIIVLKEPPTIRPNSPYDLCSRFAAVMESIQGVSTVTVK
In short: as §1

Measured: log2 ratio of Biotin-Ahx-Ub-VS probe labelling

USP24, sequence (Q9UPU5 whole entry): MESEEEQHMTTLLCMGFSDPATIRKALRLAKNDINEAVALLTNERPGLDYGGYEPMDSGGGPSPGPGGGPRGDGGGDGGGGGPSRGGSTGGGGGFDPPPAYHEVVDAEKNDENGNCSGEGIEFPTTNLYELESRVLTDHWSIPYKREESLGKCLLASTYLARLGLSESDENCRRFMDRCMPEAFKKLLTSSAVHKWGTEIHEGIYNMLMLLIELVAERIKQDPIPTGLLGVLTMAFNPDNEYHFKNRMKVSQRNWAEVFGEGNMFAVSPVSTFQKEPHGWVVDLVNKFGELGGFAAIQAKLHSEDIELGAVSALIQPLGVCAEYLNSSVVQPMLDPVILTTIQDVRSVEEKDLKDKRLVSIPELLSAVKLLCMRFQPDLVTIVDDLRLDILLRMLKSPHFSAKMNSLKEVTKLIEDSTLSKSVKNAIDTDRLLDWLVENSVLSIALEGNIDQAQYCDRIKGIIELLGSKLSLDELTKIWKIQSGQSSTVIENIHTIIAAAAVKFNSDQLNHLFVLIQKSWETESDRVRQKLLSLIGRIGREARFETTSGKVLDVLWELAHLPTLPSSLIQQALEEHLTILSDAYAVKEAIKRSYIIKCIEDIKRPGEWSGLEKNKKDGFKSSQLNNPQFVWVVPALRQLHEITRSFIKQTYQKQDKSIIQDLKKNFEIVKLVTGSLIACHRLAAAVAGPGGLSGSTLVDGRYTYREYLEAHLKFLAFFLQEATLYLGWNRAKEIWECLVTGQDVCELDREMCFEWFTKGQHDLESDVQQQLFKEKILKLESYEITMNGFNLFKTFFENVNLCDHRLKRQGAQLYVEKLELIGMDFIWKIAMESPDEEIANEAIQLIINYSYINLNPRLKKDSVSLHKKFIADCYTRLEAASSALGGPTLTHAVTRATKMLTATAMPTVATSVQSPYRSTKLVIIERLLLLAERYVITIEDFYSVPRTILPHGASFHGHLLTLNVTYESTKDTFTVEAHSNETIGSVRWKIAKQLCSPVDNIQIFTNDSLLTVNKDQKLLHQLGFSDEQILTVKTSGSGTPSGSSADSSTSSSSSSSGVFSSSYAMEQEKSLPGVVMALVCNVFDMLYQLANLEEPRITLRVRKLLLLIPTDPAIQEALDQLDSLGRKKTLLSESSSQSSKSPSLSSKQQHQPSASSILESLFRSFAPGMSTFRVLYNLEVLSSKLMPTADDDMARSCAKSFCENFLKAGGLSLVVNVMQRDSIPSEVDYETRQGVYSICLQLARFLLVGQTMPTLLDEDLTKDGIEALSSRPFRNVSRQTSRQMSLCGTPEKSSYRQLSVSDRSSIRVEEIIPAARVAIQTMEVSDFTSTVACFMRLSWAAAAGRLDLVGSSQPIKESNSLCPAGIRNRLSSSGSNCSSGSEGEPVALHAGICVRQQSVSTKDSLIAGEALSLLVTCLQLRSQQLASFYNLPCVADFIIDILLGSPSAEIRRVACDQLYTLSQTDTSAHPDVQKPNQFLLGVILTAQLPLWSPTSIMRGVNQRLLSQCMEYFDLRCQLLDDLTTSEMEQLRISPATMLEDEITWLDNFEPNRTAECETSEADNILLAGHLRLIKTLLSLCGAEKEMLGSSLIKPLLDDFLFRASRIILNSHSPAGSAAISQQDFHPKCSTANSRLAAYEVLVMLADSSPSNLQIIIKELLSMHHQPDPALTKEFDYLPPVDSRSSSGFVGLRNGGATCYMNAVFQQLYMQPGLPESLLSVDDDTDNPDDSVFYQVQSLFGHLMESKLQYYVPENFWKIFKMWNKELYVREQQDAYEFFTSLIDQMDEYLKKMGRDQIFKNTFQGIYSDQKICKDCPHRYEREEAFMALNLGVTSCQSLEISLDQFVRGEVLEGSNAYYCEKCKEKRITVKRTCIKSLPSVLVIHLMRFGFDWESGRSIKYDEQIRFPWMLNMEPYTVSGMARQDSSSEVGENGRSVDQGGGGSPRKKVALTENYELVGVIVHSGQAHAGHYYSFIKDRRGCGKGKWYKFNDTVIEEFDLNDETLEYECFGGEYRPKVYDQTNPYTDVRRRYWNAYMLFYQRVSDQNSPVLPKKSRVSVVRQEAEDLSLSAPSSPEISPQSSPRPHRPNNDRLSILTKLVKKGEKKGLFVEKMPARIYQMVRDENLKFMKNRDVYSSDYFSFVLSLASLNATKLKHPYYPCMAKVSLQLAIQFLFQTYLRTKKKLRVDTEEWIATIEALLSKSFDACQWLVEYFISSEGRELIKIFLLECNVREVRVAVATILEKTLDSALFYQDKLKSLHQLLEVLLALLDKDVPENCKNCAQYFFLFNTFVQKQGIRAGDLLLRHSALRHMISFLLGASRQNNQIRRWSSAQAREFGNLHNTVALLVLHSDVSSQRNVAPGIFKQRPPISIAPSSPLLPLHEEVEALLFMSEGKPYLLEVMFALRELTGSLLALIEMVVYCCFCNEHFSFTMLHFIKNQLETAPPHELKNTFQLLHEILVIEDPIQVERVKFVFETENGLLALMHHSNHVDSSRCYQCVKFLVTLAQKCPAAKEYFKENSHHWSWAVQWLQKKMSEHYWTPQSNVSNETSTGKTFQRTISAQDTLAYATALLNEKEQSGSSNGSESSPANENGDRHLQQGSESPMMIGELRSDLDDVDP

CCCn1nccc1NC(=O)CCl
inactive: [1] -0.237 | [2] -0.693 | [3] -0.184 | [4] -0.445
